Source: PubChem BioAssay (National Center for Advancing Translational Sciences (NCATS))
The list is not random: actives were taken first. Their share in the collection is about 21%.
Cycloheximide cs: affects cycloheximide protein synthesis inhibition readout, counter-screen. cell reporter, cycloheximide protein synthesis inhibition counterscreen. max response, %. actives 12% (n = 300,000). AID 2314; in the data active = max response mostly above about 13%, no sharp cut-off; inactive = mostly below about 14%; also: read at 38.3 µM for the half of the compounds with a filed dose; 0% is about no effect
Pf growth 48h: inhibits P. falciparum growth in the first generation, 48 h. P. falciparum luciferase growth in erythrocytes, 48 h. Potency, µM (doses to about 28.7 µM), for the others: top-dose activity change, negative = inhibition, usual class: inhibitors. actives 5.9% (n = 310,000). AID 504832; also: potency is read from the fitted curve at half-maximal effect; % is scaled to controls: 0 for no effect and ±100 for the full control effect
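Compounds are pin-transferred into medium, infected erythrocytes (2% hematocrit, 0.1% parasitemia final) are added, and plates sit one parasite generation at 37 C in 5% CO2. Detection reagent is then added and luminescence measured.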
NS1 function inh: influenza NS1 inhibition | Potency, µM (highest dose often 46.1 µM), for inactives: at the top dose activity, positive = more growth | actives 0.4% (n = 270,000); calls by dose curve; also: potency is read from the fitted curve at half-maximal effect; actives are rising curves; nearly all actives have a fitted effect of over 50% in size
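Growth recovery, yeast-based: influenza A NS1 expressed in S. cerevisiae causes slow growth, and suppressors are detected by OD600. The parent strain without NS1 is used as positive control.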
Pf growth 96h: inhibits malaria parasite growth, 96 h; P. falciparum luciferase reporter growth, 96 h; Potency, µM (doses to about 28.7 µM), without a hit: at the top dose activity change, negative = inhibition, most hits filed as inhibitors; actives 6.9% (n = 320,000); also: potency is read from the fitted curve at half-maximal effect; % is scaled to controls: 0 for no effect and ±100 for the full control effect
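Erythrocytes infected with luciferase-expressing P. falciparum were dispensed at 2% hematocrit and 0.05% parasitemia (final), then incubated with compounds 96 hours at 37 C in 5% CO2. Luminescence after detection reagent addition reported growth.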
Shiga inhibitor: Shiga toxin inhibition; Vero cells, Shiga toxin protein synthesis inhibition reporter; inhibition, % at 38.7 µM; actives 9.2% (n = 290,000); in the data active = inhibition mostly above about 28%, no sharp cut-off; inactive = mostly below about 43%; also: 0% is about no effect
Numbers without * were called inactive; u = inconclusive; x = not tested or not shown; [ ] = remark or other dose. Unless noted, calls follow the shape of the dose curve; as a rule, active = well fitted inhibition curve with a large enough effect; inconclusive = small, poorly fitted or top-dose-only effect, or another doubt; inactive = no such curve, though single readings can be large or run the other way.

SMILES | Cycloheximide cs | Pf growth 48h | NS1 function inh | Pf growth 96h | Shiga inhibitor
Cc1ccc(C)c(NC(=S)N2CCC(NC(=O)c3ccco3)CC2)c1 | -5 | 1% | 1% | 47% | 8
Cc1ccccc1NC(=O)Cn1cnc2c(oc3nc4c(cc32)CCCC4)c1=O | 8 | u | -6% | u | 39
CCOc1cccc(=O)c2c(C)n(Cc3ccco3)c(C)c12 | 5 | 9.3µM* | 12% | u | 10
Cc1ccc(C(=O)c2ccccc2C(=O)OCC(=O)NCC2CCCO2)cc1 (configuration not stated) | 3 | 11% | 0% | 93% | -3
CCOc1ccc(CCNC(=O)COC(=O)CCc2cc(OC)c(OC)c(OC)c2)cc1OCC | x | 13µM* | x | u | x
O=C(Cn1c(C(=O)NCC2CCCO2)cc2sccc21)c1ccccc1 (configuration not stated) | -4 | -11% | -3% | u | -1
COc1ccc(S(=O)(=O)N2CCC(C(=O)N3CCN(c4ccccc4OC)CC3)CC2)cc1 | -2 | 13µM* | -11% | -5% | -9
Cc1cccc(/C=N/NC(=O)c2cccc(NC(=O)c3ccccc3)c2)n1 | 14* | -4% | 3% | 26% | 27
Cn1c(-c2ccc(N)cc2)nc2ccccc21 | 56* | 61% | -2% | 322% | 75*
O=C(CSc1nccc(=O)[nH]1)Nc1cccc(S(=O)(=O)N2CCOCC2)c1 | 1 | -2% | x | -1% | -10
COc1ccc(/C=N/Nc2ccccn2)cc1OC | 54* | 117% | 0% | -2% | 94*
CN1CCN(c2ccc(Cl)cc2NC(=O)c2nn(-c3ccccc3)c(=O)c3ccccc23)CC1 | -3 | -18% | -2% | 15µM* | 18
CCOC(=O)NCc1ccc2[nH]c(C)cc2c1 | 18* | 7% | 26% | 37% | 24*
CC(C)OC(=O)c1ccc(OC(=O)c2cccnc2)cc1 | 12* | 21% | -10% | x | 13
CC[C@@H](C)[C@H](NC(=O)OCc1ccccc1)c1nnc([C@@H](NC(=O)OCc2ccccc2)[C@@H](C)CC)o1 | 1 | 10µM* | 4% | 10µM* | -1
N/C(=N\OC(=O)N1CCOCC1)c1ccc(Br)cc1 | 53* | u | 5% | 43% | 62
COCCCN(C(=O)CC1OC(=O)c2ccccc21)c1c(N)n(Cc2ccccc2)c(=O)[nH]c1=O (configuration not stated) | -1 | 14% | 7% | u | -9
COc1ccc(NC(=O)N2CCC(c3nc4ccccc4[nH]3)CC2)cc1 | 10 | 2% | x | -11% | -4
O=C(NCCCN1CCOCC1)c1cc(-c2cccc(Br)c2)nc2ccccc12 | -2 | u | 13% | u | -5
Cc1ccc(Cl)cc1Nc1nc(-c2sc(NC(=O)c3cccc(Cl)c3)nc2C)cs1 | 11 | u | -17% | u | -3
c1ccc(CCNc2ccccc2)cc1 | 21* | 4% | 2% | 25% | 31
COc1cc2c(cc1OC)C(COc1ccccc1OC)N(C(=O)c1ccco1)CC2 (configuration not stated) | 8 | u | x | 6.6µM* | -16
NC(=O)Cn1c(=O)n(Cc2ccco2)c(=O)c2c3c(sc21)CCCCC3 | -2 | u | 20% | -17% | 11
Cc1c(NC(=O)CSc2ncnc3ccccc23)c(=O)n(-c2ccccc2)n1C | 0 | -6% | x | -4% | -15
CCCc1n(CC(O)COCc2ccccc2)c2ccccc2[n+]1C (configuration not stated) | -3 | 3.3µM* | x | 6% | 21
SMILES | Cycloheximide cs | Pf growth 48h | NS1 function inh | Pf growth 96h | Shiga inhibitor
COC(=O)c1ccc(NC(=O)Cc2ccccc2)cc1 | 50* | 113% | -14% | x | 100*
O=C(NC1CC1)c1ccc(-c2nc3ccccc3s2)s1 | 24 | -8% | -116% | -14% | 38*
c1ccc(-c2nc(-c3cccnc3)n[nH]2)cc1 | 31* | 77% | 0% | 89% | 17
O=C1CN(C(=O)/C=C/c2cc(Br)ccc2F)CCN1 | -3 | 20% | -4% | 8% | -7
C/C(=N\Nc1cc(C)nc(-c2ccccc2O)n1)c1ccccc1O | 9 | u | 2% | u | 5
COc1cc(OC)cc(C(=O)NNc2nc3cc4c(cc3s2)OCO4)c1 | -1 | 14% | -11% | -1% | -6
COc1cccc(/C=N/NC(=O)C[n+]2ccccc2)c1O | -1 | u | 9% | 5.9µM* | -1
O=C1NC(=O)C2(CCCCCCCCCCC2)N1 | -5 | 34% | 1% | 39% | -6
Cc1noc(C)c1COC(=O)c1ccc(-c2nc3ccccc3s2)s1 | 18* | 97% | -16% | u | 73*
COc1ccc(CCNC(=O)COc2ccc(N(C)S(=O)(=O)c3ccc(C)cc3)cc2)cc1 | 10 | u | x | u | -6
Cc1nc2ccc(NC(=O)c3ccc([N+](=O)[O-])cc3)cc2[nH]1 | 14* | 90% | 6% | 99% | 24
Cc1ccc(C(=O)Oc2oc(-c3ccco3)nc2C=Nc2ccccc2)cc1 | 31* | 145% | -50% | 87% | 89*
CCNC(=S)Nc1ccc(OCC)cc1 | -1 | 1% | 9% | 60% | 17
CCNC(=O)CC1C(=O)N(c2ccc(C)cc2)C(=O)N1CCOC (configuration not stated) | 2 | 9% | 3% | 88% | -9
c1ccc(-c2csc(N3CCN(c4ccccn4)CC3)n2)cc1 | 31* | 73% | -71% | x | 78*
COc1cc(OC)cc(C(=O)NC(C(=O)Nc2ccc(N3CCOCC3)cc2)C(C)C)c1 (configuration not stated) | x | u | x | -15% | x
O=c1[nH]ncc(NCc2ccc(Cl)cc2)c1Cl | -2 | 5% | 5% | u | 3
CCN(Cc1ccccc1)C(c1cccc(C#N)c1)c1nnnn1C(C)(C)C (configuration not stated) | 10 | 10µM* | -18% | u | -1
C=CCSc1ncc(-c2ccccc2)cn1 | 35* | u | x | 134% | 63*
O=c1cc(CN2CCN(C/C=C/c3ccccc3)CC2)c2cc(O)c(-c3ccccc3)cc2o1 | -2 | 0.93µM* | 15% | 1µM* | -9
CCOc1ccc(/C=N/NC(=O)C2CCCC2)c(OCC)c1 | 10 | 20% | -6% | -33% | -6
O=C(CCC1CCCCC1)NC1=NCCS1 | -4 | 71% | -16% | 10µM* | -1
C[C@@H](N)C(=O)NC[C@H]1CC[C@H](C(=O)N[C@@H](Cc2ccccc2)C(=O)O)CC1 | -1 | -11% | -6% | 7% | -10
Cc1nc([N+](=O)[O-])c(Sc2nc3ccccc3[nH]2)n1Cc1ccccc1 | -4 | u | -3% | 4.1µM* | -12
Cc1sc2nc(-c3cccs3)nc(N3CCCN(C)CC3)c2c1C | 5 | 10µM* | -7% | u | 33
O=C(COC(=O)c1ccc2ncsc2c1)Nc1cccc(Cl)c1 | x | 58% | x | 10% | x
CC(=O)C(C)Oc1ccc2c3c(c(=O)oc2c1)CCCC3 (configuration not stated) | 8 | 39% | -32% | 22% | 70
COC(=O)c1ccc2nc(NC(=O)CN3C(=O)CCC3=O)sc2c1 | 19 | 0% | 3% | 0.83µM* | 16
CCN(CC)S(=O)(=O)c1ccc(/C=C/C(=O)Nc2ccc(F)c(F)c2F)cc1 | 36* | 9.3µM* | 2% | u | 38*
